Source: PubChem BioAssay
TCR activator: Activators of T cell receptors: qHTS campaign. primary human leukocytes, anti-CD3, IL-2 HTRF, 48 h. Potency, µM (highest dose often 9.22 µM), inactives show at the highest dose activation of IL-2 secretion, actives largely listed as activators. 330,000 tested, under 10 active. AID 504894, 2011; note: % of control where 0% means no effect
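Human primary leukocytes + a-CD3 beads + cpd, 48 hr; IL-2 in supernatant by HTRF (ex 320nm / em 665nm). No co-stimulatory signal supplied.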
BCR signal inh: qHTS Assay to Find Inhibitors of Chronic Active B-Cell Receptor Signaling | ABC-DLBCL IkBa-CBG/CBR reporter, luminescence ratio, 4 h | Potency, µM (top dose mostly 46.1 µM), for inactives: at the top dose activity change, negative = inhibition, most hits filed as inhibitors | 340,000 compounds, 0.05% hits; active = well fitted inhibition curve with a large enough effect in the signal ratio, with a control signal flat, not every such curve was filed as active; inconclusive = small, poorly fitted or top-dose-only effect, or effect the other way, or a change in a side signal; the % refers to the signal ratio;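 note: potency is the fitted concentration of half-maximal effect; plate controls were basal doxycycline-induced cells for no effect and cells given 10 µM MG132 for full effect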
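Compounds up to 46 uM were incubated four hours with TMD8 cells whose green CBG68 luciferase is fused to IkappaBalpha; red CBR luminescence normalised the signal, and concentration-effect curves were fitted to fusion, red and ratio data.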
a7 integrin act: qHTS for Activators of Integrin-Mediated Alleviation for Muscular Dystrophy; alpha7betagal myoblasts, beta-gal FDG fluorescence, 48 h; Potency, µM (highest dose often 38.3 µM), for the others: at the highest dose activation, most hits filed as activators; 350,000 compounds, 0.064% hits;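 note: potency is the fitted concentration of half-maximal effect; 100% = response of the positive control SU9516; nearly all actives have a fitted effect of over 60% in size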
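alpha7betagal+/- myoblasts (passage 13, 250/well) treated 48 h at 37C with compounds at 1:260 dilution of DMSO stock. Lysed, then beta-galactosidase activity read as FDG fluorescence (ex 480/em 540) after 30 min, with pre-read for autofluorescence.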
Giardia kill: Small Molecules that selectively kill Giardia lamblia: qHTS; Giardia lamblia trophozoite viability; activity change, % at 7.66 µM, hits read low; 340,000 compounds, 0.15% hits; AID 540267, 2011; in the data active = activity change below about -80%; inconclusive = between about -30% and that limit;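 note: parasites exposed to compound for two days anaerobically before the ATP read; % is set by controls: 0 for no effect and ±100 for the full control effect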
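Each well holds 100 Giardia trophozoites and compound. After two days (48 hrs) at 37 deg C in anaerobic conditions, ATP is quantified by luminescence.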
Starred values were filed as active, the others as inactive; u = inconclusive; x = not tested or not shown. In the library only some 0.25% were active in any assay of this set; here they are far more common. Unless noted, calls come from the whole dose curve; as a rule, active = well fitted curve in the direction sought with a large enough effect; inconclusive = small, poorly fitted or top-dose-only effect, or another doubt; inactive = no such curve, though single readings can be large; an effect the other way counts as inactive or inconclusive.

SMILES	TCR activator	BCR signal inh	a7 integrin act	Giardia kill
CC1=C(C(=O)Nc2ccc(C)cc2C)C(c2ccccc2F)n2nc(SCC(=O)c3ccc(C)cc3)nc2N1 (stereo not drawn)	x	-3%	x	x
COc1ccc2c(CN(C)c3ccccc3)cc(=O)oc2c1	8%	15µM*	-22%	24
CCOC(=O)C1=C(C)NC2=C(C(=O)c3ccccc32)C1c1ccc([N+](=O)[O-])o1 (stereo not drawn)	4%	13%	-22%	-95*
Cc1ccc(-c2nnc(NC(=O)C3=COCCO3)o2)c(C)c1	0%	u	u	-25
CCOC(=O)c1sc(NC(=O)c2ccco2)c(C#N)c1C	4%	0%	5%	1
CC1Cc2ccccc2N1c1ncnc(N)c1[N+](=O)[O-] (stereo not drawn)	-3%	u	u	u
CN1CCN(c2ccccc2NC(=O)c2ccc([N+](=O)[O-])o2)CC1	7%	-4%	-54%	-92*
CCC(=O)Nc1nonc1-c1nc2ccccc2n1CCC(C)C	6%	4%	-17%	0
CCOc1ccc(CNC(=O)CN2N=C(c3ccccc3)CCC2=O)cc1OC	x	-11%	x	x
CCOC(=O)c1cc([N+](=O)[O-])sc1N	-8%	3%	-24%	1
